ADAM17 inh: ADAM17 inhibition, QFRET primary screen | P78536 | recombinant ADAM17, EDANS/DABCYL FRET peptide cleavage | inhibition, % at 6.95 µM | actives 0.83% (n = 370,000) | AID 720648;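 active = inhibition above the mean of compounds lying between control limits plus 3 SD, set per campaign, cut at about 8.5% in these data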;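 also: 0% = DMSO-only wells as the low control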
GRIN3A LBD mod: modulates the human NR3A ligand-binding domain. NR3A LBD differential scanning fluorimetry, Tm shift; 0% = protein alone, 100% = glycine-bound protein. Tm shift relative to glycine control, % at 25 µM. actives 2.5% (n = 340,000). AID 1259313;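 active = melting temperature shift of at least 10% of the positive control shift, at one fixed dose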
ADAM10 inh: inhibitors of human ADAM10; O14672; recombinant ADAM10, EDANS/DABCYL FRET peptide cleavage, 3 h; inhibition, % at 7 µM; actives 0.62% (n = 370,000); AID 720582;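 active = inhibition above a per-campaign cutoff equal to the mean of compounds falling between control-based bounds plus 3 SD, cut at about 20% in these data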;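 also: 0% = DMSO wells while the 100% control is not disclosed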
Target sequence (O14672 214-748 limits assumed): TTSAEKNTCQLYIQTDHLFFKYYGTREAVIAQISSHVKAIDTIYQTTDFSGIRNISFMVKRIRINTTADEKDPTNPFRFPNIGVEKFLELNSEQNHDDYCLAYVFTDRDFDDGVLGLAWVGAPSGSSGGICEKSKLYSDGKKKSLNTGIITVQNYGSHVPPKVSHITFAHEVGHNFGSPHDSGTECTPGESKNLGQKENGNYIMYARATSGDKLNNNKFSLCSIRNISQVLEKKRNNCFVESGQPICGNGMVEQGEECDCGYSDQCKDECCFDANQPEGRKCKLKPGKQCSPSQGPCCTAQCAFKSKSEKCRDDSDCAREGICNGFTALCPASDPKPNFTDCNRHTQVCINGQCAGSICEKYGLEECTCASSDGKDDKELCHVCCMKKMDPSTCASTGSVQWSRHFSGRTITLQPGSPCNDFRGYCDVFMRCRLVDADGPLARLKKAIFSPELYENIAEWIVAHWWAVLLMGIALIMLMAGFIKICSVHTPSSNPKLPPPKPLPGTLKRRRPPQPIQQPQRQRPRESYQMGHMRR
proKLK7 act: proKLK7 (human) activation, primary screen; AID 652039; P49862; purified proKLK7, EDANS-DABCYL substrate fluorescence; 100% is mature enzyme control, 0% vehicle; actives 0.9% (n = 370,000); activation, % at 7 µM;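 active = activation above the mean of all tested compounds plus 3 SD, computed per campaign excluding outliers beyond control limits, cut at about 13% in these data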
FAS TE block: FAS thioesterase (human) inhibition; P49327; recombinant FAS-TE, OMFH fluorogenic substrate, fluorescence endpoint; inhibition, % at 15 µM; actives 0.67% (n = 360,000); AID 602261;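 active = compounds whose normalised, plate-corrected inhibition of enzyme fluorescence in the single-dose primary screen is 50% or more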;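 also: 0% = DMSO with enzyme and 100% = substrate without enzyme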
The depositor's hits bear a star; i = inactive; . = not tested or not shown. Shown are actives, neighbours in structure and some others; about 4.6% of the full set was active somewhere.

SMILES	ADAM17 inh	GRIN3A LBD mod	ADAM10 inh	proKLK7 act	FAS TE block
N#Cc1c(N)nc2c(c1-c1ccncc1)CCCC2	-45	1	-174	0	-5
COc1ccc(C(N)=S)cc1	-1	29*	0	0	-9
COC(=O)c1cc(-c2c(C)oc3cc(O)ccc3c2=O)c(C)o1	-296	-1	i	-12	-6
CC(C)(C)c1ccc(-c2nnc(SCC(=O)Nc3ccc(Oc4ccccc4)cc3)n2Cc2ccco2)cc1	0	.	0	0	.
CCOC(=O)C1=NOC(CNC(=O)C2=NOC(CNC(=O)c3c(-c4ccccc4Cl)noc3C)C2)C1 (stereo unspecified)	-10	-3	-5	0	-2
COc1cccc(/C=C2\N=C(SC)SC2=O)c1OC	-5	4	-12	0	-6
C=C(CN(C)C)C(=O)c1ccc(C)cc1C	-1	14*	-12	1	-6
Nc1ccc(N=Nc2ccccc2)cc1[N+](=O)[O-]	3	29*	11	0	18
O=C(O)c1ccccc1C=NNc1ccc([N+](=O)[O-])cn1	-3	0	-8	-1	-5
O=C(NC(=S)Nc1ccccc1Br)C1CCCC1	5	-1	6	0	10
COc1ccccc1NC(=S)N(Cc1ccccc1)Cc1ccccn1	1	13*	-5	0	4
Cc1cc2nc(-c3ccc(SCC(=O)N4CCOCC4)nc3)[nH]c2cc1C	-178	-1	i	0	-4
CCC(=O)Nc1nnc(SCC(=O)Nc2ccc3c(c2)OCO3)s1	1	28*	-8	0	-3
CCOCCCNC(=O)C1(O)c2cc(Br)ccc2NC(=O)N1c1ccc(CC)cc1 (stereo unspecified)	-2	18*	2	-1	-1
Cc1occc1-c1nnc(SCC(=O)Nc2ccncc2)n1-c1ccccc1	-1	.	-2	1	.
NC(=O)COC(=O)CC(NC(N)=O)c1ccc(Cl)cc1 (stereo unspecified)	3	13*	-4	0	-12
CC1CCN(c2ccc(NC(=O)c3ccc(Br)o3)cc2)CC1	4	30*	4	-1	3
Cc1ccc(S(=O)(=O)N(C)CC(=O)NCCCn2nc(C)cc2C)cc1	1	13*	-7	0	-8
CCOC(=O)c1cc(-c2ccc(C)cc2)n(CCC(=O)N2CCN(c3ccccn3)CC2)c1C	1	13*	0	0	27
C=CCN(CC#Cc1ccc(OC)cc1)CC=C	-1	.	-4	-1	.
COc1cc2c(cc1OC)CN(C(=O)CSc1ccc(F)cc1)CC2	-5	-1	-14	1	-8
COC(=O)[C@@]12CCCCC=C1N(CCc1ccc(Cl)cc1)C(=O)[C@H]2CC(=O)NCc1cccc(C(F)(F)F)c1	4	.	9	0	.
Cc1cc(Br)cn2c(Cc3ccccc3C(F)(F)F)c(-c3ccc(F)cc3)nc12	3	.	5	0	.
COc1ccc(CC(=O)Nc2ccc(OC)nc2)cc1	0	-1	6	0	-11
CC(Sc1nnc(-c2ccco2)n1C)C(=O)Nc1nccs1 (stereo unspecified)	2	21*	-1	0	-10
SMILES	ADAM17 inh	GRIN3A LBD mod	ADAM10 inh	proKLK7 act	FAS TE block
CCc1cc(-c2[nH]ncc2-c2ccc([N+](=O)[O-])cc2)c(O)cc1OC	.	29*	.	.	-28
COc1ccc(-c2nn(-c3ccccc3)cc2C(=O)Nc2nccs2)cc1	7	-12	9	0	11
COc1ccc(CSc2nc(O)cc(=O)n2CC(C)C)cc1F	-1	-2	6	0	-3
Cc1ccc(CNC(=O)C(=O)NCC2OCCN2C(=O)c2cccs2)cc1 (stereo unspecified)	-5	15*	-4	0	-8
O=C(COCc1ccccc1)N1CC[C@H]2[C@H](CCCN2Cc2cc(F)cc(F)c2)C1	-1	.	-4	0	.
Cc1ccccc1Cn1cc(CN2[C@@H](Cc3ccccc3)COc3cc(Br)ccc3S2(=O)=O)nn1	-3	.	-12	0	.
Clc1ccccc1CNc1ncnc2nc[nH]c12	-5	-1	-8	0	-13
COc1ccc2c(Cl)c(C(=O)N/N=C/c3ccc4c(c3)OCO4)sc2c1	0	19*	-4	-2	-2
O=C(NCc1ccc(C(=O)NC2CCCC2)cc1)c1cccc(Br)c1	-3	.	1	1	.
CCCCNc1ccc2c3c(cccc13)C(=O)N(CCCC)C2=O	-12	11*	-26	1	-152
O=C(Nc1ccc(NC(=S)NC(=O)c2ccccc2F)cc1)c1cccs1	6	20*	8	0	20
O=C(Nc1cccc(C(=O)Nc2ccccc2C(=O)O)c1)c1cccc(Cl)c1	1	14*	5	0	1
C/C(=N/NC(=O)c1cccnc1)c1cccc(O)c1	-4	.	-9	0	.
CCc1cc2c(nc1CC)CCCN2S(=O)(=O)c1ccc(C#N)cc1	-3	.	-4	1	.
COc1cccc(N2CCN(C(=O)CCn3nnc4ccccc43)CC2)c1	3	.	2	1	.
Nc1ccccc1C#Cc1ccc2[nH]ccc2c1	-17	19*	-56	-3	8
N#Cc1ccccc1NC(=O)CN(Cc1ccccc1)Cc1ccccc1	1	16*	3	0	21
CCC(=O)Nc1cc2c3c(c1)CCN3C(=O)CC2	-2	11*	-10	0	-8
NS(=O)(=O)c1ccc(NC(=O)COc2cccc3ccccc23)cc1	0	16*	-9	0	0
O=C1CCC[C@H]2CC3(CC[C@]24CCCN14)OCCO3	-5	.	-4	.	.
CCN(Cc1ccccc1)C(=O)C1C2C=CC3(CN(Cc4ccccc4)C(=O)C13)O2 (stereo unspecified)	1	.	0	1	.
COCc1c(C(=O)N/N=C/c2c[nH]c3ccccc23)nnn1-c1nonc1N	0	18*	-4	6	-4
COc1c2occc2c(OC)c2c(=O)cc(C(F)(F)F)oc12	-2	16*	-3	1	-9
CCc1cccc2c(C(=O)COC(=O)c3ccc([N+](=O)[O-])s3)c[nH]c12	9	10*	17	1	31
CSc1ccccc1NC(=O)COC(=O)CCc1ccccc1	1	14*	-6	0	4

Source: PubChem
